Experimental data from PubChem BioAssay (NCATS).
Inconclusive results are not listed. Active and inactive are the calls of the source. Unless noted, calls come from the whole dose curve; as a rule, active = well fitted curve in either direction with a large enough effect (not every such curve was filed as active); inconclusive = small, poorly fitted or top-dose-only effect, or another doubt; inactive = flat fitted curve, though single readings scatter.

Legend:
[1] = target: Lysosomal acid glucosylceramidase (Homo sapiens) (UniProt P04062); test: Glucocerebrosidase-p2 (AID 348; in the data active = potency below about 10 µM; note: potency is the fitted concentration of half-maximal effect); conditions: purified GBA, blue fluorogenic substrate, 40 min
Outline: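 Compounds titrated from 0.6 nM upwards against 0.2 nM enzyme in pH 5.9 citric acid/KH2PO4, taurocholate, tween-20; blue fluorogenic substrate 80 uM, 40 min room temperature, stopped and read Ex 365/Em 440 for AC50.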

[2] = AP1 Signaling Pathway (AID 357); conditions: ME-180 AP-1-bla reporter, EGF-induced, beta-lactamase ratio, 5 h; at 7.69 µM (top of the series) unless noted;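 note: ME-180 reporter cells stimulated with EGF at its EC50 level; % is set by controls: 0 for no effect and ±100 for the full control effect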
Outline: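 Modulation of EGF-driven AP-1 transcription was assessed with a beta-lactamase reporter in ME-180 cells. Compound and EC50 EGF were co-incubated 5 hours at 37 °C before 2.5-hour CCF4 loading at room temperature and dual-emission reading.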

[3] = NFAT Signaling Pathway (AID 444); conditions: Jurkat NFAT-bla M1, carbachol, beta-lactamase ratio, 5 h; at 7.69 µM (top of the series) unless noted;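 note: carbachol stimulus at about its EC50 of 1 µM final; % is set by controls: 0 for no effect and ±100 for the full control effect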
Outline: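 Jurkat cells with NFAT-driven β-lactamase reporter and co-expressed M1 receptor, stimulated with carbachol (final 1 uM, ~EC50), compound titration, 5 h at 37 °C. CCF4 loaded 1 h at RT; 460/530 nm ratio gave %activity and AC50.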

[4] = Stat Signaling Pathway (AID 446); conditions: ME-180 SIE beta-lactamase reporter, IL-6 stimulated, 5 h; at 7.69 µM (top of the series) unless noted;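 note: ME-180 cervical cancer cells given 40 pM IL-6 alongside compound; SIE-controlled beta-lactamase reporter measured as 460/530 nm FRET emission ratio; % is set by controls: 0 for no effect and ±100 for the full control effect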
Outline: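 ME-180 cells carrying a SIE-driven beta-lactamase reporter are stimulated with 40 pM IL-6 for 5 h at 37C in the presence of compound. The 460/530 nm FRET substrate ratio is read after 2.5 h at RT. Data are normalised to 300 pM IL-6 and to 125 nM JAK inhibitor controls.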

[5] = target: Glucocorticoid receptor (Homo sapiens) (UniProt P04150); test: GR-GFP Redistribution (AID 450;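 active = compounds whose dose series gives a full or clear partial fitted curve of increased nuclear translocation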; note: potency is the fitted concentration of half-maximal effect); conditions: U2OS GR-GFP nuclear translocation, laser cytometry, 2 h
[6] = target: Glucocorticoid receptor (Homo sapiens) (UniProt P04150); test: GR-EFC Redistribution (AID 451; calls by dose curve; note: potency is the fitted concentration of half-maximal effect); conditions: CHO-K1 GR-EFC translocation, beta-gal luminescence, 2 h
Outline: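 CHO-K1 cells expressing nuclear EA and GR-ED fragments of b-gal; compounds titrated up to 46 uM final, 2 h at 37 C. GR nuclear translocation read as complemented b-gal luminescence after 1 h RT detection.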

[7] = target: Mitogen-activated protein kinase 10 (Mus musculus) (UniProt Q61831); test: JNK3 AlphaScreen Assay (AID 530); conditions: JNK3 lysate, c-Jun phosphorylation; series mostly up to 11.4 µM;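 note: kinase came from lysate of stimulated human HepG2 cells; signal reports phosphorylation of biotinylated GST-cJun 1-79 at Ser73 with 10 µM ATP; % is set by controls: 0 for no effect and ±100 for the full control effect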
Outline: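 Pre-activated (IL-1β/TNFα) JNK3 in HepG2 lysates phosphorylates biotin-GST-cJun(1-79), 10 uM ATP; anti-phospho-cJun(Ser73) AlphaScreen read at room temperature, pH 7.6 Tris buffer. Compounds pre-incubated 15 min as titrations.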

[8] = target: 3',5'-cyclic-AMP phosphodiesterase 4B (Homo sapiens) (UniProt Q07343); test: qHTS Assay for Inhibitors of PDE-IV (AID 607; active = well fitted activation curve with a large enough effect in the main read-out, with a control signal flat, not every such curve was filed as active; note: % of control where 0% means no effect); conditions: HEK293 ACTOne CNG channel cells, membrane potential fluorescence; series mostly up to 22.9 µM
Outline: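 HEK293 ACTOne cells with CNG channel (1000/well), endogenous PDE4; membrane potential dye, compounds up to 22.9 uM final. Fluorescence Ex 535/Em 590; RO 20-1724 (100 uM final) as reference.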

Lysosomal acid glucosylceramidase (Homo sapiens), sequence (P04062 whole entry, looked up): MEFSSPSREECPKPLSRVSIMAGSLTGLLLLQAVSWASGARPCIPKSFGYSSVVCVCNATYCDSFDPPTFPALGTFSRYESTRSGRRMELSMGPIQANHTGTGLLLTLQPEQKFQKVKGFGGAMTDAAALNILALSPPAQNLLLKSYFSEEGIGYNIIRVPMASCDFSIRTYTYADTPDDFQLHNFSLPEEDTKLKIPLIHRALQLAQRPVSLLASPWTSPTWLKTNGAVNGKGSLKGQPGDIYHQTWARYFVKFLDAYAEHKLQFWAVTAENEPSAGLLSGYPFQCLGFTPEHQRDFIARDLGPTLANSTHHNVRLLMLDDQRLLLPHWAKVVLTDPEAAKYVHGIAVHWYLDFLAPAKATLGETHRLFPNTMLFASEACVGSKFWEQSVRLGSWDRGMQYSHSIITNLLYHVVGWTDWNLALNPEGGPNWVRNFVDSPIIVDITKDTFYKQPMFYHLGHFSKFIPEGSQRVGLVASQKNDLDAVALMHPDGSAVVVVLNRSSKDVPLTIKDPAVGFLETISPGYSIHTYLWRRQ
Glucocorticoid receptor (Homo sapiens), sequence (P04150 whole entry, looked up, the tested form may be a part): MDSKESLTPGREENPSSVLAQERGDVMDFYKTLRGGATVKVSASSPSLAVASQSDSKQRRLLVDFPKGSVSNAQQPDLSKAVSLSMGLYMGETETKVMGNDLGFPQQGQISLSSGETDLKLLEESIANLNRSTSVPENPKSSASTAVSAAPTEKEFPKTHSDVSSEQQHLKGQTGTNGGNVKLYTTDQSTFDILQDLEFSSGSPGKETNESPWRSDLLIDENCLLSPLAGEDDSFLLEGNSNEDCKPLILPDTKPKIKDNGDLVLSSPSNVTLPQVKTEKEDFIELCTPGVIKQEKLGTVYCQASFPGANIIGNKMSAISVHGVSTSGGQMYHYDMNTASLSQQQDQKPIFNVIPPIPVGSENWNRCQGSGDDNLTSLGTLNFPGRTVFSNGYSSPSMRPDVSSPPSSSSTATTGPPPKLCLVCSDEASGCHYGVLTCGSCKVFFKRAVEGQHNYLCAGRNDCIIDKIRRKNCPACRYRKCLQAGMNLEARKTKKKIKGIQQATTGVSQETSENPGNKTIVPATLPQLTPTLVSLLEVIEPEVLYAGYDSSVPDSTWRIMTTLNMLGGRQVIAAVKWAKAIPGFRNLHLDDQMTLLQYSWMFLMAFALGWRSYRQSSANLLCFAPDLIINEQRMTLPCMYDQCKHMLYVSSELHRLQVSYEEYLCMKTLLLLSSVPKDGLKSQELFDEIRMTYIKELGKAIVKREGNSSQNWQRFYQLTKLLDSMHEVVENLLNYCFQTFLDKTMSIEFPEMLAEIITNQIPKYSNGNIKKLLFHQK
3',5'-cyclic-AMP phosphodiesterase 4B (Homo sapiens), sequence (Q07343 whole entry, looked up): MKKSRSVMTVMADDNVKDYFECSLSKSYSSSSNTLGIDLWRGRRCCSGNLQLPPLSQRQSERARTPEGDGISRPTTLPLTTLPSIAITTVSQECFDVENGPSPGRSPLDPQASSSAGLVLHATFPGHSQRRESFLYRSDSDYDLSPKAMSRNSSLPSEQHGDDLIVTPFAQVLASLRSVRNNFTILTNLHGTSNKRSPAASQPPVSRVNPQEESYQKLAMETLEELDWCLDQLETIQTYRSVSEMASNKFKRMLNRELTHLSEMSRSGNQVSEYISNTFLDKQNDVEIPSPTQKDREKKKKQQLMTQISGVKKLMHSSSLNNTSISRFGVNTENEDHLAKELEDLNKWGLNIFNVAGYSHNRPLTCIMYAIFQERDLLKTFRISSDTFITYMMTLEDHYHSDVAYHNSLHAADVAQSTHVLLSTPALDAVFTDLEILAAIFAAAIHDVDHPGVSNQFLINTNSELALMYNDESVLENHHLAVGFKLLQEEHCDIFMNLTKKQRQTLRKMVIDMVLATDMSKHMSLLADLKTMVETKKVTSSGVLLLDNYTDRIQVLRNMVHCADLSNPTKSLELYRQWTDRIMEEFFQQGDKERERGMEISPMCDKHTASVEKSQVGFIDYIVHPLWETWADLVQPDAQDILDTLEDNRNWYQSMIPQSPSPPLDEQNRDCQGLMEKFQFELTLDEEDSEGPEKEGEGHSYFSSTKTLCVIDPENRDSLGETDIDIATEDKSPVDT

[N-]=[N+]=CC(=O)COC(=O)c1ccccc1
inactive: Potency [1] > 11.4 µM | activity change, negative = inhibition [2] 9.2% | activity change, negative = inhibition [3] 16.5% | activity, negative = inhibition [4] -0.859% | Potency [5] > 46 µM | Potency [6] > 9.22 µM | Potency [7] | Potency [8]

O=C(NC1(C(=O)O)CCCC1)c1ccccc1
inactive: Potency [1] > 11.4 µM | activity change, negative = inhibition [2] -4.54% | activity change, negative = inhibition [3] 12% | activity, negative = inhibition [4] 6.79% | Potency [5] > 46 µM | Potency [6] > 9.22 µM | Potency [7] | Potency [8]

CNC/C(Cl)=N/S(=O)(=O)c1ccc(C)cc1
inactive: Potency [1] > 11.4 µM | activity change, negative = inhibition [2] -4.53% | activity change, negative = inhibition [3] 8.45% | activity, negative = inhibition [4] 2.28% | Potency [5] > 46 µM | Potency [6] > 9.22 µM | Potency [7] | Potency [8]

O=C1CC[C@](CCc2nc3ccccc3[nH]2)(c2ccccc2)C(=O)N1
inactive: Potency [1] > 11.4 µM | activity change, negative = inhibition [2] 1.26% | activity change, negative = inhibition [3] 7.74% | activity, negative = inhibition [4] 3.31% | Potency [5] > 46 µM | Potency [6] > 9.22 µM | Potency [7] | Potency [8]

CC(C)(C)c1c2c(c(C(C)(C)C)c3c1OCN(Cc1ccccc1)C3)OCN(Cc1ccccc1)C2
inactive: Potency [1] > 11.4 µM | activity change, negative = inhibition [2] 0.594% | activity change, negative = inhibition [3] 0.0878% | activity, negative = inhibition [4] -2.37% | Potency [5] > 46 µM | Potency [6] > 9.22 µM | Potency [7] | Potency [8]

CC(=O)Nc1cc(CN2CCCCC2)c(O)c2ncccc12
inactive: Potency [1] > 11.4 µM | activity change, negative = inhibition [2] 4.21% | activity change, negative = inhibition [3] -27.8% | activity, negative = inhibition [4] 6.71% | Potency [5] > 46 µM | Potency [6] > 9.22 µM | Potency [7] | Potency [8]

N[C@@H](CSc1nc2ccccn2c1[N+](=O)[O-])C(=O)O
inactive: Potency [1] > 11.4 µM | activity change, negative = inhibition [2] -2.33% | activity change, negative = inhibition [3] 9.56% | activity, negative = inhibition [4] -1.41% | Potency [5] > 46 µM | Potency [6] > 9.22 µM | Potency [7] | Potency [8]

CC(=O)CSCc1ccccn1
inactive: Potency [1] > 11.4 µM | activity change, negative = inhibition [2] 4.51% | activity change, negative = inhibition [3] -1.92% | activity, negative = inhibition [4] -2.34% | Potency [5] > 46 µM | Potency [6] > 9.22 µM | Potency [7] | Potency [8]

[Cu].[NH-][C@H](CC(=O)O)C(=O)O.[NH-][C@H](CC(=O)O)C(=O)O
inactive: Potency [1] > 11.4 µM | activity change, negative = inhibition [2] 5.72% | activity change, negative = inhibition [3] 8.79% | activity, negative = inhibition [4] 13.3% | Potency [5] > 46 µM | Potency [6] > 9.22 µM | Potency [7] | Potency [8]

C[C@H](Br)C(=O)Nc1ccc(C(=O)O)c(O)c1
inactive: Potency [1] > 11.4 µM | activity change, negative = inhibition [2] 1.78% | activity change, negative = inhibition [3] -22.6% | activity, negative = inhibition [4] -4.23% | Potency [5] > 46 µM | Potency [6] > 9.22 µM | Potency [7] | Potency [8]

CCCS(=O)(=O)O
inactive: Potency [1] > 11.4 µM | activity change, negative = inhibition [2] -5.23% | activity change, negative = inhibition [3] 0.712% | activity, negative = inhibition [4] 4.08% | Potency [5] > 46 µM | Potency [6] > 9.22 µM | Potency [7] | Potency [8]

CCC(=O)[C@@H](c1ccccc1)c1ccccn1
inactive: Potency [1] > 11.4 µM | activity change, negative = inhibition [2] 10.3% | activity change, negative = inhibition [3] -5.51% | activity, negative = inhibition [4] 0.735% | Potency [5] > 46 µM | Potency [6] > 9.22 µM | Potency [7] | Potency [8]

Cn1c(=O)c2[nH]c(CCNC(=O)c3ccccc3)nc2n(C)c1=O
inactive: Potency [1] > 11.4 µM | activity change, negative = inhibition [2] 5.92% | activity change, negative = inhibition [3] 10.4% | activity, negative = inhibition [4] 3.06% | Potency [5] > 46 µM | Potency [6] > 9.22 µM | Potency [7] | Potency [8]

CC(=O)O[C@H]1CC[C@]2(C)C(=CC[C@H]3[C@H]4C[C@H]5O[C@]6(CC[C@H](C)CN6)[C@H](C)[C@@H]5[C@]4(C)CC[C@@H]32)C1
inactive: Potency [1] > 11.4 µM | activity change, negative = inhibition [2] 13.4% | activity change, negative = inhibition [3] 0.916% | activity, negative = inhibition [4] 3.85% | Potency [5] > 46 µM | Potency [6] > 9.22 µM | Potency [7] | Potency [8]

Nc1c(S(=O)(=O)O)cc(S(=O)(=O)O)c2ccc(N=Nc3ccccc3)c(O)c12
inactive: Potency [1] > 11.4 µM | activity change, negative = inhibition [2] 1.28% | activity change, negative = inhibition [3] -3.14% | activity, negative = inhibition [4] -2.56% | Potency [6] > 9.22 µM | Potency [7] | Potency [8]
active: Potency [5] 2.59 µM

Cc1[nH]c(C)c(CN(C)C)c1CN(C)C
inactive: Potency [1] > 11.4 µM | activity change, negative = inhibition [2] -2.51% | activity change, negative = inhibition [3] -26.2% | activity, negative = inhibition [4] 12.9% | Potency [5] > 46 µM | Potency [6] > 9.22 µM | Potency [7] | Potency [8]

N[C@@]1(C(=O)O)CCC[C@@H]1C(=O)O
inactive: Potency [1] > 11.4 µM | activity change, negative = inhibition [2] 6.92% | activity change, negative = inhibition [3] 10.2% | activity, negative = inhibition [4] 9.09% | Potency [5] > 46 µM | Potency [6] > 9.22 µM | Potency [7] | Potency [8]

O=C(O)CCc1ccc(-c2ccccc2)[nH]1
inactive: Potency [1] > 11.4 µM | activity change, negative = inhibition [2] 2.27% | activity change, negative = inhibition [3] 13.2% | activity, negative = inhibition [4] 1.73% | Potency [5] > 46 µM | Potency [6] > 9.22 µM | Potency [7] | Potency [8]

CO[C@@H]1/C=C\O[C@]2(C)Oc3c(C)c(O)c4c(O)c(c(CN5CCN(C)CC5)c(O)c4c3C2=O)NC(=O)/C(C)=C\C=C[C@@H](C)[C@@H](O)[C@H](C)[C@@H](O)[C@H](C)[C@H](OC(C)=O)[C@@H]1C
inactive: Potency [1] > 11.4 µM | activity change, negative = inhibition [2] -8.05% | activity change, negative = inhibition [3] 7.34% | activity, negative = inhibition [4] -6.61% | Potency [5] > 46 µM | Potency [6] > 9.22 µM | Potency [7] | Potency [8]

O=C(O)/C(Cc1ccc([N+](=O)[O-])cc1)=N/O
inactive: Potency [1] > 11.4 µM | activity change, negative = inhibition [2] 3.45% | activity change, negative = inhibition [3] -0.295% | activity, negative = inhibition [4] 7.71% | Potency [5] > 46 µM | Potency [6] > 9.22 µM | Potency [7] | Potency [8]

C[C@H]1[C@H](C)CC[C@]2(C(=O)O)CC[C@]3(C)C(=CC[C@@H]4[C@]5(C)C[C@H](O)[C@@H](O)[C@@](C)(CO)[C@@H]5[C@H](O)C[C@@]43C)[C@H]12
inactive: Potency [1] > 11.4 µM | activity change, negative = inhibition [2] -6.13% | activity change, negative = inhibition [3] 27.7% | activity, negative = inhibition [4] 8.93% | Potency [5] > 46 µM | Potency [6] > 9.22 µM | Potency [7] | Potency [8]

O=c1ccc(-c2ccccc2)n[nH]1
inactive: Potency [1] > 11.4 µM | activity change, negative = inhibition [2] 1.12% | activity change, negative = inhibition [3] -2.18% | activity, negative = inhibition [4] -3.27% | Potency [5] > 46 µM | Potency [6] > 9.22 µM | Potency [7] | Potency [8]

O=C(O)c1ccc(C(=O)O)c2c(C(=O)O)ccc(C(=O)O)c12
inactive: Potency [1] > 11.4 µM | activity change, negative = inhibition [2] -5.07% | activity change, negative = inhibition [3] 5.59% | activity, negative = inhibition [4] -1.89% | Potency [5] > 46 µM | Potency [6] > 9.22 µM | Potency [7] | Potency [8]

O=C(O)C(=O)/C=C(\O)c1ccc(Br)cc1
inactive: Potency [1] > 11.4 µM | activity change, negative = inhibition [2] -0.263% | activity change, negative = inhibition [3] 12.1% | activity, negative = inhibition [4] 11.6% | Potency [5] > 46 µM | Potency [6] > 9.22 µM | Potency [7] | Potency [8]

O[C@H]([C@H](O)[C@@H](O)c1nc2ccccc2[nH]1)[C@@H](O)c1nc2ccccc2[nH]1
inactive: Potency [1] > 11.4 µM | activity change, negative = inhibition [2] 6.21% | activity change, negative = inhibition [3] 19.9% | activity, negative = inhibition [4] 6.86% | Potency [5] > 46 µM | Potency [6] > 9.22 µM | Potency [7] | Potency [8]

Nc1nc(SCC(=O)c2ccc(Br)cc2)c2[nH]cnc2n1
inactive: Potency [1] > 11.4 µM | activity change, negative = inhibition [2] -11.1% | activity change, negative = inhibition [3] 23.5% | activity, negative = inhibition [4] 1.94% | Potency [5] > 46 µM | Potency [6] > 9.22 µM | Potency [7] | Potency [8]

CNC[C@@H](SC)c1ccc(O)c(O)c1
inactive: Potency [1] > 11.4 µM | activity change, negative = inhibition [2] 1.24% | activity change, negative = inhibition [3] 7.41% | activity, negative = inhibition [4] 21% | Potency [5] > 46 µM | Potency [6] > 9.22 µM | Potency [7] | Potency [8]

COc1cc2c(cc1O)[C@@H](c1cc(O)c(O)c(OC)c1)[C@@](O)(C(=O)O)[C@@H](CO)[C@@H]2O
inactive: Potency [1] > 11.4 µM | activity change, negative = inhibition [2] 0.0448% | activity change, negative = inhibition [3] -5.96% | activity, negative = inhibition [4] 4.61% | Potency [5] > 46 µM | Potency [6] > 9.22 µM | Potency [7] | Potency [8]
